Laboratory results: ChEMBL document CHEMBL4513216, “Probing the Open Global Health Chemical Diversity Library for Multistage-Active Starting Points for Next-Generation Antimalarials” (ACS Infect Dis, 2020)
Among all 69,000 compounds or so, about 8,600 (12%) showed an effect of 50% or more. For the sample, strong results were picked, then their nearest neighbours and some compounds at random.

The compounds below were run on Plasmodium berghei (assay: Screen against P. berghei liver stage (PbLuc), transformed with Luciferase, at 10uM). Conditions: tested at 10 uM.
Assay type: functional, HepG2

Structure (SMILES)	INHIBITION
CNC(=O)[C@H]1CO[C@H]2CCN(c3ncc(F)cn3)C[C@H]2C1	3.58%
Cc1cc(C)cc(N2CC(c3nnc(N)s3)CC2=O)c1 (configuration not stated)	-11.4%
CCOCc1nn(CC2CC2)c2c1CN(Cc1cccs1)CC2	64.7%
Cc1c(F)cccc1S(=O)(=O)Nc1noc(C(C)C)n1	10.2%
COCC(=O)N1CCN(Cc2cc(F)cc(Br)c2)CC1	-10.9%
CCc1nn(C)c(Cl)c1CN1CCN(c2ccc(C(N)=O)cn2)CC1	40.7%
CCOCC1CN(C(=O)c2ccco2)Cc2cnn(CC)c21 (configuration not stated)	78.8%
CCCc1n[nH]c(C2CN(CCC(F)(F)F)CCO2)n1 (configuration not stated)	29.7%
CC(C(=O)Nc1ccc(N2CCCCC2)nc1)n1cncn1 (configuration not stated)	28.8%
CC(C(=O)N1CCCN(c2ccccc2C#N)CC1)n1cccn1 (configuration not stated)	-6.44%
COc1ccc(CC(=O)Nc2ccc3ncn(C(C)C)c(=O)c3c2)cc1	21.2%
Cn1cc([C@@H]2CN(S(=O)(=O)c3ccccc3F)C[C@H]2N)c2ccncc21	18%
O=C(NCCC1CCCCO1)c1coc(COc2ccc(F)cc2)n1 (configuration not stated)	77.8%
CN1CCN(C(=O)C2CCCc3[nH]ncc32)CC1 (configuration not stated)	-3.12%
O=C(C1CNCCN1C(=O)CCOc1ccccc1)N1CCCC1 (configuration not stated)	-27.5%
Cc1nc(CN2CCc3ncnc(-c4ccncc4)c3CC2)cs1	27.6%
Cc1cc(N2CCCC(N(C)C)C2)n2nc(C)cc2n1 (configuration not stated)	-1.16%
O=C(NCc1cccs1)C1CCCN(c2cc(-n3cncn3)ncn2)C1 (configuration not stated)	13.9%
Cc1cccc(NC(=O)C2CSc3ncc(C)c(=O)n3C2)n1 (configuration not stated)	6.83%

Structure (SMILES)	INHIBITION
Cc1csc(N2CCN(CC(=O)NC3CCOCC3)CC2C)n1 (configuration not stated)	45.6%
Cc1nonc1CN(C)Cc1cnn(-c2ccc(Cl)cc2)c1	-8.58%
CN1CCC(N(C)CCC(=O)N2CCC(CCc3ccccc3)CC2)C1 (configuration not stated)	74.3%
O=C(CN1CCCC(c2ccn[nH]2)C1)Nc1nc2c(s1)CCCC2 (configuration not stated)	86.9%
CNC(=O)CN(C)C(=O)c1cc2ccccc2cc1OC	45.2%
COc1ccc(F)cc1NC(=O)NCC1(CN2CCOCC2)CC1	28.15%
c1cnc(N2CCC3(COCc4cnc(-c5cccnc5)nc43)C2)nc1 (configuration not stated)	59.7%
N#CC1(C(=O)NCc2ccc(F)cc2)CCCC1	-22.1%
Cc1ccc(-n2nc(C)c3c(C)cc(OCC(=O)NC(C)C)nc32)cc1	2.55%
COc1ccc(-n2nc(C3CC3)nc2CCn2cnnn2)cc1	52.5%
CC(C)CN1C[C@@H](C(=O)O)C[C@@H](C(=O)NCc2ccncc2)C1	2.79%
Fc1cnc(N2CCn3c(CN4CCCC4)nnc3C2)nc1	57.9%
Cc1nn(C)c(N2CCOCC2)c1CNCc1cscn1	27.0165%
N#Cc1cccnc1OC1CCN(S(=O)(=O)c2c(F)cccc2F)CC1	54.6%
O=C(C[S+]([O-])Cc1cccc(F)c1)NC1CCCC1 (configuration not stated)	54.4%
Cc1ccccc1C1(C(=O)NCCN2CCC(C)CC2)CCOCC1	55.1%
CO[C@H]1CCN(C(=O)c2cc(C)on2)[C@H]1Cc1ccncc1	-15.9%
COc1ncccc1CNC1CCc2c(ccc(=O)n2C)C1 (configuration not stated)	60.2%
O=C(Cc1ccccc1)N1CCC2(CC1)CC(Nc1cnccn1)CO2 (configuration not stated)	31.5%

Structure (SMILES)	INHIBITION
COCc1ccccc1CNC(=O)CNc1cccc(Cl)c1OC	-28.2%
Cc1nc(-c2c(-c3ccccc3)ncn2CCCN2CCOCC2)c[nH]1	27.6%
Cc1noc(C)c1C(=O)N1CCC(n2cccn2)CC1	19.4%
CCN(CC(=O)N(C)C)C(=O)c1nc(C)n(-c2ccccc2Cl)n1	-28.7%
CC1(C)C[C@H](CCNC(=O)c2ccncc2)c2ccccc2O1	27.8%
CCOc1ccc(Cl)cc1C1CCCCN1 (configuration not stated)	54.9%
O=C(O)CCCC(=O)Nc1cnn(COc2ccc(F)cc2Cl)c1	4.52%
CN(CCO)Cc1nnc(C2CCN(C(=O)C3CCOCC3)CC2)n1C	39.1%
Cc1cccc2c1cnn2CCCNC(=O)C1CC1	66.5%
Cc1nc(-c2ccncc2)ncc1C(C)NC(=O)CN1CCCCC1 (configuration not stated)	35.8%
Cc1cc(NCCc2nc(C)c[nH]2)nc(-c2ccccc2O)n1	43.6%
O=C1NCCN(C(=O)c2cn3ccsc3n2)C1c1cccc(F)c1 (configuration not stated)	43.6%
CC(CC#N)NC(=O)c1cc(Br)c2c(c1)OCCO2 (configuration not stated)	12.7%
O=C(NCCOc1ncc(Cl)cc1Cl)c1ccoc1	24.6%
O=C(NCCn1nc(C2CCNC2)c2cccnc21)c1ccccn1 (configuration not stated)	3.91%
CCc1ccc(S(=O)(=O)N2CCCC3(CCCN3S(C)(=O)=O)C2)cc1 (configuration not stated)	-12.2%
COc1ccccc1C(=O)N1C[C@@H]2CCCCN(CC(N)=O)[C@@H]2C1	9.05%
Cc1cc(Oc2ccccc2)nc(C2CCCCN2)n1 (configuration not stated)	16.5%
O=c1[nH]c2ccccc2c2c1CCO2	30.7%
